The values below come from PubChem BioAssay (NCI).

The structures appear in SMILES notation. Values joined by “and” are separate entries in the source; they are usually repeats but may differ in a detail not shown here. Equal entries are not always repeated. About 83,000 compounds went through this panel and 20% of them were active in at least one assay; those are over-represented in the sample as a whole.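 Negative percent growth values reflect cell death: -40 means 40% of the cells present at the start died, and -100 means all died.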 Active and inactive are the calls of the source. The calls were made as follows: active = growth percent below 10; inactive = the rest.

Test systems include NCI-H226 lung; NCI-H322M lung; NCI-H460 lung; HOP-92 NSCLC; NCI-H522 lung; A549/ATCC NSCLC; 786-0 renal; COLO 205 colon; DU-145 prostate; K-562 leukemia; MALME-3M melanoma; MDA-MB-231 breast; RXF 393 renal; SF-268 CNS; SF-295 CNS; SF-539 CNS; UACC-257 melanoma; M14 melanoma; HOP-62 NSCLC.
What all share (experiment): NCI-60 one-dose screen, 48 h (100 = growth as untreated, 0 = no growth, -100 = all killed)
Settings in all cases: 10 µM unless noted

Consider `O=NN(c1ccccc1)c1ccccc1`, for which the growth with NCI-H226 lung was 95% (inactive); in the assay with NCI-H322M lung, 94.1% (inactive); in the assay on NCI-H460 lung it was 102% (inactive); in the assay on HOP-92 NSCLC it was 88.1% (inactive); in the assay with NCI-H522 lung, 105% (inactive); in the assay on A549/ATCC NSCLC it was 96% (inactive). For the same molecule, the growth in the assay on 786-0 renal is 105% (inactive); in the assay on COLO 205 colon, 110% (inactive); with DU-145 prostate it was 103% (inactive); with K-562 leukemia, 113% (inactive); in the assay with MALME-3M melanoma, 86.2% (inactive); in the assay on MDA-MB-231 breast, 98.9% (inactive). Also, the growth in the assay on RXF 393 renal was 98.3% (inactive); in the assay on SF-268 CNS it was 100% (inactive); with SF-295 CNS, 102% (inactive); in the assay with SF-539 CNS it was 106% (inactive); in the assay on UACC-257 melanoma, 96% (inactive); with M14 melanoma it was 106% (inactive).
As to `CCCCCCCCCCCCCCCC[N+](C)(C)Cc1ccccc1`, the growth in the assay with NCI-H226 lung is 21.5% (inactive) and -6.4% (active); in the assay with NCI-H322M lung, 63.3% (inactive) and 33.8% (inactive); with HOP-62 NSCLC, 17.9% (inactive) and -86.3% (active); in the assay with NCI-H460 lung, 15.7% (inactive) and -100% (active); in the assay with HOP-92 NSCLC, -39.2% (active) and -55.5% (active); in the assay with NCI-H522 lung, 4.46% (active) and -58.2% (active). Also, the growth is 11% (inactive) and -94.1% (active) in the assay with 786-0 renal; -30.4% (active) and -100% (active) in the assay on COLO 205 colon; 26.7% (inactive) and -40.3% (active) in the assay with DU-145 prostate; 15% (inactive) and -22.5% (active) in the assay with K-562 leukemia; -25% (active) and -55.5% (active) in the assay on MALME-3M melanoma; -41.4% (active) and -70.1% (active) in the assay with MDA-MB-231 breast. The growth with RXF 393 renal is 0.124% (active); in the assay with SF-268 CNS, 0.106% (active) and -74.5% (active); in the assay with SF-295 CNS, 20.6% (inactive) and -28.5% (active); with SF-539 CNS, -61.2% (active) and -99.3% (active).
As to `N#CC(C#N)=C(C#N)C#N`, the growth in the assay on NCI-H226 lung was 101% (inactive); in the assay with NCI-H322M lung, 103% (inactive); in the assay with HOP-62 NSCLC, 108% (inactive); in the assay with NCI-H460 lung it was 106% (inactive); in the assay on A549/ATCC NSCLC, 99.9% (inactive); in the assay on 786-0 renal it was 101% (inactive). Also, the growth in the assay on COLO 205 colon is 114% (inactive); in the assay on DU-145 prostate, 110% (inactive); in the assay on K-562 leukemia, 108% (inactive); with MALME-3M melanoma, 108% (inactive); in the assay on MDA-MB-231 breast, 106% (inactive); in the assay with RXF 393 renal it was 111% (inactive). Further, the growth in the assay on SF-268 CNS is 96% (inactive); in the assay on SF-539 CNS it was 93.7% (inactive); with UACC-257 melanoma, 97.8% (inactive); in the assay on M14 melanoma, 102% (inactive).
As to `CC(C)CCC1C(=O)NC(=O)NC1=O`, the growth with NCI-H226 lung is 116% (inactive); with NCI-H322M lung, 94.4% (inactive); with HOP-62 NSCLC, 87.4% (inactive); with NCI-H460 lung it was 97.7% (inactive); with HOP-92 NSCLC it was 109% (inactive); with A549/ATCC NSCLC it was 78.5% (inactive). In addition, the growth was 104% (inactive) in the assay on 786-0 renal; 100% (inactive) in the assay on COLO 205 colon; 109% (inactive) with DU-145 prostate; 109% (inactive) in the assay with K-562 leukemia; 88.9% (inactive) in the assay with MALME-3M melanoma; 97.3% (inactive) in the assay on MDA-MB-231 breast. The growth in the assay on RXF 393 renal is 117% (inactive); in the assay on SF-268 CNS it was 96.2% (inactive); with SF-295 CNS it was 98.4% (inactive); with UACC-257 melanoma, 95.5% (inactive); with M14 melanoma, 99.9% (inactive).
Take `C=CC[PH+](c1ccccc1)c1ccccc1.C=CC[PH+](c1ccccc1)c1ccccc1.[Pt+2].[S-]c1nc2ccccc2[nH]1.[S-]c1nc2ccccc2[nH]1`: the growth with NCI-H226 lung is -20.6% (active); in the assay with NCI-H322M lung, 6.44% (active); with HOP-62 NSCLC, -0.445% (active); with NCI-H460 lung, -6.83% (active); in the assay with HOP-92 NSCLC it was -44.3% (active); in the assay with A549/ATCC NSCLC it was -3.29% (active). The growth is -4.36% (active) with 786-0 renal; -36.7% (active) in the assay on COLO 205 colon; 15.1% (inactive) in the assay on DU-145 prostate; 4.86% (active) with K-562 leukemia; -72.8% (active) in the assay on MALME-3M melanoma; -44.3% (active) with MDA-MB-231 breast. The growth in the assay with RXF 393 renal is -0.0777% (active); in the assay with SF-268 CNS, 1.83% (active); in the assay on SF-295 CNS it was -9.49% (active); in the assay on SF-539 CNS, -28.6% (active); in the assay with UACC-257 melanoma it was -25.7% (active); in the assay with M14 melanoma it was -18.6% (active).
As to `CC(=O)Cc1ccc2c(c1)OCO2`, the growth with NCI-H226 lung is 104% (inactive); with NCI-H322M lung, 113% (inactive); in the assay with NCI-H460 lung it was 109% (inactive); in the assay with HOP-92 NSCLC it was 110% (inactive); in the assay on NCI-H522 lung, 96.1% (inactive); in the assay with A549/ATCC NSCLC, 96% (inactive). The growth with 786-0 renal is 109% (inactive); in the assay with COLO 205 colon it was 117% (inactive); with DU-145 prostate, 111% (inactive); in the assay on K-562 leukemia it was 116% (inactive); with MALME-3M melanoma, 116% (inactive); in the assay with MDA-MB-231 breast it was 89.1% (inactive). For the same molecule, the growth in the assay on RXF 393 renal is 115% (inactive); in the assay with SF-268 CNS it was 98.3% (inactive); with SF-295 CNS, 109% (inactive); in the assay on SF-539 CNS, 95.4% (inactive); in the assay with UACC-257 melanoma, 104% (inactive); in the assay with M14 melanoma it was 105% (inactive).
With `CCCCn1c(=O)c(C(=O)NCc2ccccc2Cl)c(O)c2ccccc21`, the growth is 63% (inactive) in the assay with NCI-H226 lung; 75.2% (inactive) with NCI-H322M lung; 76.9% (inactive) with HOP-62 NSCLC; 67.6% (inactive) with NCI-H460 lung; 66.9% (inactive) in the assay with HOP-92 NSCLC; 73.4% (inactive) in the assay with NCI-H522 lung. The growth is 58% (inactive) with A549/ATCC NSCLC; 52.2% (inactive) in the assay on 786-0 renal; 92.8% (inactive) in the assay with COLO 205 colon; 84.6% (inactive) with DU-145 prostate; 42.3% (inactive) with K-562 leukemia; 98% (inactive) in the assay on MALME-3M melanoma. In addition, the growth in the assay with MDA-MB-231 breast was 88.7% (inactive); in the assay on RXF 393 renal, 87.7% (inactive); in the assay on SF-268 CNS, 80.8% (inactive); in the assay on SF-295 CNS it was 51.8% (inactive); in the assay on SF-539 CNS it was 97.4% (inactive); in the assay with UACC-257 melanoma, 80.9% (inactive). The growth in the assay on M14 melanoma is 59.4% (inactive).
